Data: PubChem BioAssay (NCATS)
Where “and” joins values, the source holds several entries; their conditions need not be identical. Equal values may be shown once. Results filed as inconclusive are left out. Some compounds were tested as several samples or in several runs, with calls that do not always agree. Calls of active or inactive are those of the source. Unless noted, calls come from the whole dose curve; as a rule, active = well fitted curve in the direction sought with a large enough effect; inconclusive = small, poorly fitted or top-dose-only effect, or another doubt; inactive = no such curve, though single readings can be large; an effect the other way counts as inactive or inconclusive.

How the values were obtained:
Tov112D = test: Primary qHTS to identify gynecologic anti-cancer compounds using libraries of approved drugs and bioactive compounds (AID 1345084); conditions: Gynecologic cancer cell panel viability, ATPlite luminescence, 48 h; series mostly up to 57.5 µM; note: % is set by controls: 0 for no effect and ±100 for the full control effect; nearly all actives have a fitted effect of over 55% in size
In short: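 Five-point cytotoxicity, 48 h drug exposure at 37 C, 5% CO2, on cells seeded 16 h beforehand. ATP content read by ATPlite luminescence.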

[1] = Drug repurposing screens with cells derived from glioblastoma tumor samples (AID 1345199); conditions: GBM patient neurospheres viability, ATP luminescence, 48 h; note: nearly all actives have a fitted effect of over 40% in size; note: potency is the fitted concentration of half-maximal effect; for activity, negative = cell killing: % is set by controls: 0 for no effect and ±100 for the full control effect
In short: (§1)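 Four patient lines of CD133+ GBM neurospheres were screened at several concentrations; hits were retested in those lines plus three slower-growing GBM lines, using 48-hour treatment and ATP-based viability.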

astro = test: as above; conditions: viability, ATP luminescence, 48 h; series mostly up to 45.9 µM
In short: as §1

[2] = qHTS assay for small molecule activators of the human pregnane X receptor (PXR) signaling pathway (AID 720659; call rule not given here; note: 0% is about no effect)
[3] = target: Nuclear receptor subfamily 1 group I member 2 (Rattus norvegicus) (UniProt Q9R1A7); test: qHTS assay for small molecule activators of the rat pregnane X receptor (rPXR) signaling pathway (AID 651751; call rule not given here; note: 0% is about no effect); conditions: rPXR reporter cells, luciferase (One-Glo), 24 h
Sequence of Nuclear receptor subfamily 1 group I member 2 (Rattus norvegicus) (Q9R1A7 whole entry, looked up): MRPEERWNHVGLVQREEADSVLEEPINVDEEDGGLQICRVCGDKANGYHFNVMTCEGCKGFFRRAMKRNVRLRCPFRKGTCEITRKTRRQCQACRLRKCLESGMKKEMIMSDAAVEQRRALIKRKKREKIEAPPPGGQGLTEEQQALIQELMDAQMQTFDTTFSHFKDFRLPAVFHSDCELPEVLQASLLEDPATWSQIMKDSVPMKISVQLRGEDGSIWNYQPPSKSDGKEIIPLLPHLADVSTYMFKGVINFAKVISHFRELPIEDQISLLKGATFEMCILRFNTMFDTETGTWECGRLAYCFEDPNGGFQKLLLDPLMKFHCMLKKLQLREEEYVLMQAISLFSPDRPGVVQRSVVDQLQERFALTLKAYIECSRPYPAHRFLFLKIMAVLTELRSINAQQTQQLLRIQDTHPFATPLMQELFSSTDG

[4] = at 45.9 µM (top of the series), tumour line B
[5] = at 45.9 µM (top of the series), tumour line D
[6] = at 46.1 µM (top of the series), tumour line C
[7] = at 46 µM (top of the series), tumour line A

COc1ccc(C2CNC(=O)C2)cc1OC1CCCC1 (stereo not drawn)
inactive: Potency (Tov112D) | activity, negative = cell killing ([1]; at 20 µM (top of the series), tumour line C) -0.6% | activity, negative = cell killing ([1]; at 21.2 µM (top of the series), tumour line B) -12.9% | activity, negative = cell killing ([1]; at 21.2 µM (top of the series), tumour line D) -16.7% | activity, negative = cell killing ([1]; at 21.3 µM (top of the series), tumour line A) -26.3%

C[C@H]1c2cccc(O)c2C(O)=C2C(=O)[C@]3(O)C(O)=C(C(N)=O)C(=O)[C@@H](N(C)C)[C@@H]3[C@@H](O)[C@@H]21
inactive: Potency (Tov112D) | activity, negative = cell killing [1, 4] -22.1% | activity, negative = cell killing [1, 5] -13%

Cc1ccc(-c2cc(C(F)(F)F)nn2-c2ccc(S(N)(=O)=O)cc2)cc1
active: Potency ([1]; tumour line A) 8.91 µM
inactive: Potency (Tov112D) | activity, negative = cell killing [1, 4] 2.4% | activity, negative = cell killing [1, 6] 15.9%

O=C(c1ccc(F)cc1)C1CCN(CCn2c(=O)[nH]c3ccccc3c2=O)CC1
active: Potency ([1]; tumour line A) 3.98 µM
inactive: Potency (Tov112D) | activity, negative = cell killing [1, 5] -39.8% | activity, negative = cell killing [1, 6] 7.2%

OCCN(CCO)c1nc(N2CCCCC2)c2nc(N(CCO)CCO)nc(N3CCCCC3)c2n1
inactive: Potency (Tov112D) | activity, negative = cell killing [1, 4] -2.66% | activity, negative = cell killing [1, 5] -18.5% | activity, negative = cell killing [1, 7] -9.97% | activity, negative = cell killing [1, 6] 1.47% | Potency (astro)

NCCc1cnc[nH]1
inactive: Potency (Tov112D) | activity, negative = cell killing [1, 4] 27.7% | activity, negative = cell killing [1, 5] 2.11% | activity, negative = cell killing [1, 6] 0.797% | Potency (astro)

Cc1ccccc1N1C(=O)c2cc(S(N)(=O)=O)c(Cl)cc2NC1C (stereo not drawn)
active: Potency ([1]; tumour line A) 35.5 µM
inactive: Potency (Tov112D) | activity, negative = cell killing [1, 4] -0.853% and -2.25% | activity, negative = cell killing [1, 5] 16.5% and -1.42% | activity, negative = cell killing [1, 7] -25.2% | activity, negative = cell killing [1, 6] -19% and -29.3% | Potency (astro)

CCC1(c2ccccc2)C(=O)NCNC1=O
inactive: Potency (Tov112D) | activity, negative = cell killing [1, 4] -7.45% | activity, negative = cell killing [1, 5] 9.05% | activity, negative = cell killing [1, 7] -15.2% | activity, negative = cell killing [1, 6] -6.01% | Potency (astro) | outcome [2]

CCC1(C)CC(=O)NC1=O (stereo not drawn)
inactive: Potency (Tov112D) | activity, negative = cell killing [1, 4] -5.39% | activity, negative = cell killing [1, 5] -6.6% | activity, negative = cell killing [1, 7] -18.2% | activity, negative = cell killing [1, 6] -11.1% | Potency (astro)

N[C@@H](Cc1c[nH]c2ccc(O)cc12)C(=O)O
inactive: Potency (Tov112D) | activity, negative = cell killing [1, 4] -15.2% | activity, negative = cell killing [1, 5] -5.01% | activity, negative = cell killing [1, 7] -33.5% | activity, negative = cell killing [1, 6] -4.77% | max response [3] 2.83% | outcome [2]

O=C1N(c2ccccc2)c2ccccc2C1(Cc1ccncc1)Cc1ccncc1
inactive: Potency (Tov112D) | activity, negative = cell killing [1, 4] -5.15% | activity, negative = cell killing [1, 5] -2.7% | activity, negative = cell killing [1, 6] -22.5% | Potency (astro)

CCCCc1oc2ccccc2c1C(=O)c1cc(I)c(OCCN(CC)CC)c(I)c1
inactive: Potency (Tov112D) | activity, negative = cell killing [1, 6] 2%
active: Potency ([1]; tumour line A) 7.08 µM | Potency ([1]; tumour line B) 25.1 µM | Potency ([1]; tumour line D) 11.2 µM | Potency (astro) 28.2 µM and 20 µM

O=C1Cc2cc(CCN3CCN(c4nsc5ccccc45)CC3)c(Cl)cc2N1
inactive: Potency (Tov112D) | activity, negative = cell killing [1, 4] -28.8% | activity, negative = cell killing [1, 5] -18.4% | activity, negative = cell killing [1, 6] -28.3% and -12.6%
active: Potency ([1]; tumour line B) 17.8 µM | Potency ([1]; tumour line D) 12.6 µM

CN(C)CCOC(c1ccccc1)c1ccccc1
active: Potency ([1]; tumour line A) 22.4 µM and 12.6 µM
inactive: Potency (Tov112D) | activity, negative = cell killing [1, 4] 0.893% | activity, negative = cell killing [1, 5] 1.4% | activity, negative = cell killing [1, 6] 1.73% and -22.4% | max response [3] 2.67%

CN1CCC(=C2c3ccccc3C=Cc3ccccc32)CC1
inactive: Potency (Tov112D) | activity, negative = cell killing [1, 6] -12.4%
active: Potency ([1]; tumour line A) 3.55 µM | Potency ([1]; tumour line B) 25.1 µM | Potency ([1]; tumour line D) 20 µM | Potency (astro) 17.8 µM

COc1ccc2c(c1)c(CC(=O)O)c(C)n2C(=O)c1ccc(Cl)cc1
inactive: Potency (Tov112D) | activity, negative = cell killing [1, 4] -14.6% | activity, negative = cell killing [1, 5] -6.82% | activity, negative = cell killing [1, 7] -26.1% | activity, negative = cell killing [1, 6] -12.3% | max response [3] -2.59% and -3.57% | outcome [2]

CC(C(=O)O)c1cccc(C(=O)c2ccccc2)c1 (stereo not drawn)
inactive: Potency (Tov112D) | activity, negative = cell killing [1, 4] -12.8% | activity, negative = cell killing [1, 5] -8.28% | activity, negative = cell killing [1, 7] -32% | activity, negative = cell killing [1, 6] 2.51% | Potency (astro)

CS(=O)(=O)CCNCc1ccc(-c2ccc3ncnc(Nc4ccc(OCc5cccc(F)c5)c(Cl)c4)c3c2)o1
inactive: Potency (Tov112D) | activity, negative = cell killing [1, 4] -6.77% | activity, negative = cell killing [1, 5] -7.21% | activity, negative = cell killing [1, 6] -22.4% | Potency (astro)

CCc1cccc2c3c([nH]c12)C(CC)(CC(=O)O)OCC3 (stereo not drawn)
inactive: Potency (Tov112D) | activity, negative = cell killing [1, 4] -7.67% | activity, negative = cell killing [1, 5] -2.3% | activity, negative = cell killing [1, 7] -23.8% | activity, negative = cell killing [1, 6] -25.9% | Potency (astro)

CCOC(=O)Nc1ccc(NCc2ccc(F)cc2)nc1N
inactive: Potency (Tov112D) | activity, negative = cell killing [1, 4] -10.5% and -16.1% | activity, negative = cell killing [1, 5] -21.3% and 3.4% | activity, negative = cell killing [1, 6] 4.51% | Potency (astro)
active: Potency ([1]; tumour line A) 10 µM
